Reference: the supplement of paper PMC6658780
Counter-ions that a name gives are not always drawn. ± gives the standard deviation of the averaged measurements.

test system: Klebsiella pneumoniae KPC-119; assay: percent growth inhibition of drug alone vs DMSO control; higher = more growth inhibition; conditions: antibiotic (0.125x MIC): none (0.1% DMSO); 7 µM

| SMILES | percent growth inhibition of drug alone |
| --- | --- |
| Clc1ccc(CCC(Cn2ccnc2)Sc2c(Cl)cccc2Cl)cc1 (stereo not given) [Butoconazole nitrate] | -1.2 ± 2.2% |
| Cc1cc(C(C)(C)CC(C)(C)C)ccc1OCCOCC[N+](C)(C)Cc1ccccc1 [Methyl benzethonium chloride] | -1.94 ± 2.4% |
| CC(=O)OC[C@H]1O[C@@H]([S-])[C@H](OC(C)=O)[C@@H](OC(C)=O)[C@@H]1OC(C)=O.CCP(CC)CC.[Au+] [Auranofin] | 10 ± 0.89% |
| CO[C@H]1/C=C/O[C@@]2(C)Oc3c(C)c(O)c4c(O)c(c(/C=N/N5CCN(C6CCCC6)CC5)c(O)c4c3C2=O)NC(=O)/C(C)=C\C=C\[C@H](C)[C@H](O)[C@@H](C)[C@@H](O)[C@@H](C)[C@H](OC(C)=O)[C@@H]1C [Rifapentine] | 2.17 ± 1.7% |
| CN(C)c1ccc(O)c2c1C[C@H]1C[C@H]3[C@H](N(C)C)C(O)=C(C(N)=O)C(=O)[C@@]3(O)C(O)=C1C2=O [Minocycline hydrochloride] | 10.9 ± 1.6% |
| NC[C@@H]1O[C@H](O[C@H]2[C@@H](O)[C@H](O[C@@H]3[C@@H](O)[C@H](N)C[C@H](N)[C@H]3O[C@H]3O[C@H](CO)[C@@H](O)[C@H](O)[C@H]3N)O[C@@H]2CO)[C@H](N)[C@@H](O)[C@@H]1O [Paromomycin sulfate] | -0.033 ± 0.073% |
| Oc1c(Cl)cc(Cl)c(Cl)c1Cc1c(O)c(Cl)cc(Cl)c1Cl [Hexachlorophene] | 0.779 ± 4.2% |
| CO[C@@]1(NC(=O)Cc2cccs2)C(=O)N2C(C(=O)O)=C(COC(N)=O)CS[C@@H]21 [Cefoxitin sodium salt] | 5.37 ± 2% |
| OC(c1cc(C(F)(F)F)nc2c(C(F)(F)F)cccc12)C1CCCCN1 (stereo not given) [Mefloquine hydrochloride] | 0.355 ± 6.6% |
| COc1cccc2c1C(=O)c1c(O)c3c(c(O)c1C2=O)C[C@@](O)(C(=O)CO)C[C@@H]3O[C@H]1C[C@H](N)[C@@H](O)[C@H](C)O1 [Epirubicin hydrochloride] | -1.63 ± 2.7% |
| CCCCOC(=O)c1ccc(N)cc1 [Butamben] | -0.672 ± 3.4% |
| CO[C@H]1/C=C/O[C@@]2(C)Oc3c(C)c(O)c4c(c3C2=O)C2=NC3(CCN(CC(C)C)CC3)NC2=C(NC(=O)/C(C)=C\C=C\[C@H](C)[C@H](O)[C@@H](C)[C@@H](O)[C@@H](C)[C@H](OC(C)=O)[C@@H]1C)C4=O [Rifabutin] | 8.64 ± 2.6% |
| O=C1OCCN1/N=C/c1ccc([N+](=O)[O-])o1 [Furazolidone] | 18.3 ± 1.2% |
| CN[C@@H]1[C@@H](O[C@H]2O[C@H](CO)[C@@H](N)[C@H](O)[C@H]2O)OC2C[C@@H](N)[C@@H](O[C@H]3[C@H](O)[C@@H](O)[C@H](N)C[C@@H]3N)OC2[C@@H]1O (stereo not given in full) [Apramycin] | 4.95 ± 5.6% |
| O=C(O)c1cn(-c2ccc(F)cc2)c2cc(N3CCNCC3)c(F)cc2c1=O [Sarafloxacin] | 56.9 ± 1.9% |
| OCCOCCN1CCN(C2=Nc3ccccc3Sc3ccccc32)CC1 [Quetiapine hemifumarate] | -3.12 ± 4% |
| CO[C@H]1/C=C/O[C@@]2(C)Oc3c(C)c(O)c4c(O)c(c5c(nc6cc(C)ccn65)c4c3C2=O)NC(=O)/C(C)=C\C=C\[C@H](C)[C@H](O)[C@@H](C)[C@@H](O)[C@@H](C)[C@H](OC(C)=O)[C@@H]1C [Rifaximin] | 18.5 ± 1.3% |
| CCCCCCCCCCCCCCCC[N+](C)(C)CCN(Cc1ccc(OC)cc1)c1ncccn1 [Thonzonium bromide] | -1.94 ± 3.1% |
| CC[C@H]1OC(=O)[C@H](C)[C@@H](O[C@H]2C[C@@](C)(OC)[C@@H](O)[C@H](C)O2)[C@H](C)[C@@H](O[C@@H]2O[C@H](C)C[C@H](N(C)C)[C@H]2O)[C@](C)(O)C[C@@H](C)CN(C)[C@H](C)[C@@H](O)[C@]1(C)O [Azithromycin] | 5.21 ± 1.8% |
| O=c1[nH]c(=O)n([C@H]2C[C@H](O)[C@@H](CO)O2)cc1F [Floxuridine] | 34.2 ± 2.8% |
